Inconclusive results are not listed. Calls of active or inactive are those of the source. The call rests on the fitted dose curve; in most records, active means well fitted curve in the direction sought with a large enough effect in the repeat runs; inconclusive means weak or mixed curves; inactive means no such curve, though single readings can be large; an effect the other way counts as inactive or inconclusive.
What was measured:
[1] = qHTS RealTime-Glo MT Cell Viability Assay in HepG2 cells - 24 hour (AID 1224867); further: nearly all actives have a fitted effect of over 50% in size
Outline: (§1)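 Cells + NanoLuc/prosubstrate dispensed (600 cells/well) → 5 h at 37 C/5% CO2 → compounds in DMSO transferred → 40 h incubation at 37 C, luminescence read at 0, 8, 16, 24, 32, 40 h.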

[2] = qHTS RealTime-Glo MT Cell Viability Assay in HEK293 cells - 32 hour (AID 1224868); further: nearly all actives have a fitted effect of over 50% in size; further: potency means the concentration at half of the fitted maximal effect; on activity change, negative = cytotoxic: top concentration of the series differs between compounds
Outline: (§2)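 Tox21 10K qHTS, HEK293, 600 cells/well, RealTime-Glo reagent co-dispensed with cells; 5 h preincubation, compound by pintool, 37 C, luminescence at 0–40 h.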

[3] = A CellTox Green Cytotoxicity Assay to monitor cytotoxicity in HEK293 cells - 0 hour (AID 1224869); further: nearly all actives have a fitted effect of over 50% in size
Outline: (§3)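 Tox21 screen in HEK293: membrane-impermeant cyanine dye fluoresces on binding dead-cell DNA; compound pinned 5 h post-seeding, plates held at 37 C, signal read repeatedly through 40 h.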

[4] = qHTS RealTime-Glo MT Cell Viability Assay in HepG2 cells - 40 hour (AID 1224870); further: nearly all actives have a fitted effect of over 50% in size
Outline: (§4)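 HepG2 cells (600/well) mixed with RealTime-Glo MT reagent, settled 5 h at 37 C/5% CO2 before compound addition. Nonlytic NanoLuc luminescence from viable-cell prosubstrate reduction read repeatedly during 40 h treatment at 37 C.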

[5] = A CellTox Green Cytotoxicity Assay to monitor cytotoxicity in HEK293 cells - 40 hour (AID 1224871); further: nearly all actives have a fitted effect of over 45% in size
Outline: as §3

[6] = qHTS RealTime-Glo MT Cell Viability Assay in HEK293 cells - 16 hour (AID 1224872); further: nearly all actives have a fitted effect of over 50% in size; further: potency means the concentration at half of the fitted maximal effect; on activity change, negative = cytotoxicity: top concentration of the series differs between compounds
Outline: as §2

[7] = qHTS RealTime-Glo MT Cell Viability Assay in HepG2 cells - 8 hour (AID 1224873); further: nearly all actives have a fitted effect of over 55% in size
Outline: as §4

[8] = qHTS RealTime-Glo MT Cell Viability Assay in HEK293 cells - 40 hour (AID 1224874); conditions: RealTime-Glo luminescence; max response: stronger effect = lower value; further: nearly all actives have a fitted effect of over 50% in size; further: potency means the concentration at half of the fitted maximal effect
Outline: (§5)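 HEK293 + NanoLuc + prosubstrate, 600 cells/well; 5 h, 37 C/5% CO2; compound 23 nL in DMSO by pintool; 37 C; luminescence read at 0, 8, 16, 24, 32 and 40 h time points.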

[9] = A CellTox Green Cytotoxicity Assay to monitor cytotoxicity in HEK293 cells - 24 hour (AID 1224875); further: series mostly up to about 77 µM; nearly all actives have a fitted effect of over 45% in size
Outline: as §3

[10] = A CellTox Green Cytotoxicity Assay to monitor cytotoxicity in HepG2 cells - 16 hour (AID 1224876); further: nearly all actives have a fitted effect of over 45% in size
Outline: (§6)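 Measurements at 0, 8, 16, 24, 32 and 40 h of treatment captured CellTox Green fluorescence in HepG2 cells that had been co-plated with reagent and preincubated 5 h at 37 C/5% CO2.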

[11] = qHTS RealTime-Glo MT Cell Viability Assay in HepG2 cells - 32 hour (AID 1224877); further: nearly all actives have a fitted effect of over 55% in size
Outline: as §1

[12] = A CellTox Green Cytotoxicity Assay to monitor cytotoxicity in HepG2 cells - 24 hour (AID 1224878); further: nearly all actives have a fitted effect of over 45% in size
Outline: as §6

[13] = A CellTox Green Cytotoxicity Assay to monitor cytotoxicity in HepG2 cells - 40 hour (AID 1224879); further: nearly all actives have a fitted effect of over 40% in size
Outline: as §6

[14] = qHTS RealTime-Glo MT Cell Viability Assay in HEK293 cells - 0 hour (AID 1224880)
Outline: as §5

[15] = A CellTox Green Cytotoxicity Assay to monitor cytotoxicity in HEK293 cells - 32 hour (AID 1224881); further: nearly all actives have a fitted effect of over 40% in size
Outline: as §3

[16] = A CellTox Green Cytotoxicity Assay to monitor cytotoxicity in HepG2 cells - 0 hour (AID 1224882); further: nearly all actives have a fitted effect of over 35% in size
Outline: as §6

[17] = A CellTox Green Cytotoxicity Assay to monitor cytotoxicity in HepG2 cells - 32 hour (AID 1224883); further: nearly all actives have a fitted effect of over 50% in size
Outline: as §6

[18] = A CellTox Green Cytotoxicity Assay to monitor cytotoxicity in HEK293 cells - 8 hour (AID 1224884); further: nearly all actives have a fitted effect of over 35% in size
Outline: as §3

[19] = qHTS RealTime-Glo MT Cell Viability Assay in HepG2 cells - 16 hour (AID 1224885); further: nearly all actives have a fitted effect of over 50% in size
Outline: as §1

[20] = qHTS RealTime-Glo MT Cell Viability Assay in HEK293 cells - 24 hour (AID 1224886); further: nearly all actives have a fitted effect of over 50% in size; further: potency means the concentration at half of the fitted maximal effect; on activity change, negative = cytotoxicity: top concentration of the series differs between compounds
Outline: as §2
On the % scale 0 is the no-effect control and ±100 the full control effect.

CC(C)[C@H]1CC[C@H](C)C[C@@H]1O
inactive: outcome [1] | Potency [2] | Potency [3] | outcome [4] | Potency [5] | Potency [6] | outcome [7] | max response [8] 2.31% | Potency [9] | Potency [10] | outcome [11] | Potency [12] | Potency [13] | Potency [14] | Potency [15] | Potency [16] | Potency [17] | Potency [18] | outcome [19] | Potency [20]

CC(C)NC(=O)c1ccc(C=O)cc1
inactive: outcome [1] | Potency [2] | Potency [3] | outcome [4] | Potency [5] | Potency [6] | outcome [7] | max response [8] 0.577% | Potency [9] | Potency [10] | outcome [11] | Potency [12] | Potency [13] | Potency [14] | Potency [15] | Potency [16] | Potency [17] | Potency [18] | outcome [19] | Potency [20]

COc1c2occc2c(OC)c2c(=O)cc(C)oc12
active: Potency [2] 9.52 µM | Potency [6] 9.52 µM | Potency [8] 9.52 µM | Potency [20] 8.49 µM
inactive: outcome [1] | Potency [3] | outcome [4] | Potency [5] | outcome [7] | Potency [9] | Potency [10] | outcome [11] | Potency [12] | Potency [13] | Potency [14] | Potency [15] | Potency [16] | Potency [17] | Potency [18] | outcome [19]

CC(C)Cn1cnc2c1c(=O)n(C)c(=O)n2C
inactive: outcome [1] | Potency [2] | Potency [3] | outcome [4] | Potency [5] | Potency [6] | outcome [7] | max response [8] 2.8% | Potency [9] | Potency [10] | outcome [11] | Potency [12] | Potency [13] | Potency [14] | Potency [15] | Potency [16] | Potency [17] | Potency [18] | outcome [19] | Potency [20]

CCOC(=O)CC1(C)OCC(C)O1 (stereo not given)
inactive: outcome [1] | Potency [2] | Potency [3] | outcome [4] | Potency [5] | Potency [6] | outcome [7] | max response [8] 1.97% | Potency [9] | Potency [10] | outcome [11] | Potency [12] | Potency [13] | Potency [14] | Potency [15] | Potency [16] | Potency [17] | Potency [18] | outcome [19] | Potency [20]

CCn1cc(C(=O)O)c(=O)c2cnc(N3CCCC3)nc21
inactive: activity change, negative = cytotoxicity [1] 0.974% [at 6.97 µM] | activity change, negative = cytotoxic [2] 10% [at 6.97 µM] | cytotoxicity [3] 1.5% [at 6.97 µM] | activity change, negative = cytotoxic [4] 1.51% [at 6.97 µM] | cytotoxicity increase [5] 3.57% [at 6.97 µM] | activity change, negative = cytotoxicity [6] 1.68% [at 6.97 µM] | viability change, negative = cytotoxic [7] 5.81% [at 6.97 µM] | max response [8] 10.4% | activity change [9] 4.09% [at 6.97 µM, stronger effect = higher value] | cytotoxicity increase [10] 3.06% [at 6.97 µM] | activity change, negative = cytotoxic [11] -0.35% [at 6.97 µM] | cytotoxicity [12] 0.605% [at 6.97 µM] | cytotoxicity increase [13] 2.25% [at 6.97 µM] | activity change, negative = cytotoxicity [14] 0.136% [at 6.97 µM] | cytotoxicity increase [15] 4.33% [at 6.97 µM] | cytotoxicity [16] 3.1% [at 6.97 µM] | cytotoxicity increase [17] -0.981% [at 6.97 µM] | cytotoxicity increase [18] 0.169% [at 6.97 µM] | activity change, negative = cytotoxic [19] 2.96% [at 6.97 µM] | activity change, negative = cytotoxicity [20] 7.35% [at 6.97 µM]

Cc1cccc(Cl)c1
inactive: outcome [1] | Potency [2] | Potency [3] | outcome [4] | Potency [5] | Potency [6] | outcome [7] | max response [8] 0.996% | Potency [9] | Potency [10] | outcome [11] | Potency [12] | Potency [13] | Potency [14] | Potency [15] | Potency [16] | Potency [17] | Potency [18] | outcome [19] | Potency [20]

O=C=NCC1CCCC(CN=C=O)C1 (stereo not given)
inactive: outcome [1] | Potency [2] | Potency [3] | outcome [4] | Potency [5] | Potency [6] | outcome [7] | max response [8] 1.36% | Potency [9] | Potency [10] | outcome [11] | Potency [12] | Potency [13] | Potency [14] | Potency [15] | Potency [16] | Potency [17] | Potency [18] | outcome [19] | Potency [20]

CC(=O)c1cc(C)oc1C
inactive: outcome [1] | Potency [2] | Potency [3] | outcome [4] | Potency [5] | Potency [6] | outcome [7] | max response [8] -0.494% | Potency [9] | Potency [10] | outcome [11] | Potency [12] | Potency [13] | Potency [14] | Potency [15] | Potency [16] | Potency [17] | Potency [18] | outcome [19] | Potency [20]

CCCC(=O)Nc1ccc(OCC(O)CNC(C)C)c(C(C)=O)c1 (stereo not given)
inactive: outcome [1] | Potency [2] | Potency [3] | outcome [4] | Potency [5] | Potency [6] | outcome [7] | max response [8] 4% | Potency [9] | Potency [10] | outcome [11] | Potency [12] | Potency [13] | Potency [14] | Potency [15] | Potency [16] | Potency [17] | Potency [18] | outcome [19] | Potency [20]

O=C(CCCl)NCCc1ccccc1
inactive: outcome [1] | Potency [2] | Potency [3] | outcome [4] | Potency [5] | Potency [6] | outcome [7] | max response [8] 5.46% | Potency [9] | Potency [10] | outcome [11] | Potency [12] | Potency [13] | Potency [14] | Potency [15] | Potency [16] | Potency [17] | Potency [18] | outcome [19] | Potency [20]

Cc1ccc(C)c([N+](=O)[O-])c1
inactive: outcome [1] | Potency [2] | Potency [3] | outcome [4] | Potency [5] | Potency [6] | outcome [7] | max response [8] 12.1% | Potency [9] | Potency [10] | outcome [11] | Potency [12] | Potency [13] | Potency [14] | Potency [15] | Potency [16] | Potency [17] | Potency [18] | outcome [19] | Potency [20]

Source: PubChem BioAssay (Tox21)
